# Screening results as filed in PubChem.
# This is a sample that favours compounds with a hit; in the whole collection about 8% have one here.
# HCMV inh: blocks human cytomegalovirus replication; HFF cells, HCMV-luciferase reporter, 72 h; hits give low values; activity change, negative = inhibition, % at 57.5 µM; 410,000 tested, 4.5% active; in the data active means activity change below about -60%; inconclusive means no clear call, values can overlap the other calls; inactive means above about -39%; further: on the % scale 0 is the no-effect control and ±100 the full control effect
#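 Compounds were evaluated in HFFs infected with an HCMV luciferase reporter virus (MOI 1 PFU/cell). Luciferase in lysates collected 72 h post infection served as the replication measure.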
# Lassa entry inh: Lassa virus entry inhibition; Lassa virus pseudotype entry inhibition, cell reporter; Potency, µM (highest dose often 37.9 µM), for the others: at the highest dose activity change, negative = inhibition, actives largely listed as inhibitors; 300,000 tested, 1.2% active; AID 540256; calls by dose curve; tested in HEK293 cells; further: potency means the concentration at half of the fitted maximal effect; on the % scale 0 is the no-effect control and ±100 the full control effect; nearly all actives have a fitted effect of over 50% in size
# SARS PLP yeast: blocks SARS-CoV papain-like protease in a yeast assay; 330,000 tested, 0.19% active; Potency, µM (series often up to 32.9 µM), for inactives: at the top dose activity, positive = growth rescue, actives largely listed as activators; S. cerevisiae expressing SARS-CoV PLpro, growth rescue; AID 485353; calls by dose curve; further: potency means the concentration at half of the fitted maximal effect; 0% is about no effect; nearly all actives have a fitted effect of over 55% in size
# MARV entry inh: Marburg virus entry inhibition. Marburg virus pseudotyped entry inhibition, cell reporter. Potency, µM (doses to about 37.8 µM), for the others: at the highest dose activity change, negative = inhibition, most hits filed as inhibitors. 300,000 tested, 1.8% active; calls by dose curve; tested in HEK293 cells; further: potency means the concentration at half of the fitted maximal effect; on the % scale 0 is the no-effect control and ±100 the full control effect
# HCV inhibitor: HCV inhibition; Huh7.5.1 HCVcc-Cre infection, luciferase reporter, 44 h; 340,000 tested, 3.4% active; AID 651820; Potency, µM (highest dose often 41.8 µM), for the others: at the highest dose activity change, negative = inhibition, most hits filed as inhibitors; active means well fitted inhibition curve with a large enough effect; inconclusive means small, poorly fitted or top-dose-only effect, or another doubt; inactive means no such curve, though single readings can be large or run the other way; further: potency means the concentration at half of the fitted maximal effect; on the % scale 0 is the no-effect control and ±100 the full control effect
#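 Compounds are dispensed onto cells plated 4 h earlier at 1,000 per well, with HCVcc-Cre virus (about 0.5 moi) added next. Following 44 h of culture, luminescent signal is measured for 15 sec after 15 min with substrate at room temperature.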
# FMDV inh: blocks foot and mouth disease virus. FMDV antiviral cell-based qHTS. Potency, µM (doses to about 57.9 µM), for the others: at the top dose activity change, negative = inhibition, actives largely listed as inhibitors. 410,000 tested, 1.2% active. AID 1159524; calls by dose curve; tested in HEK293T cells; further: read-out not given here; potency means the concentration at half of the fitted maximal effect; on the % scale 0 is the no-effect control and ±100 the full control effect; nearly all actives have a fitted effect of over 45% in size
# * marks the source's active call; other numbers are inactive results; ? = inconclusive; . = no result given; ! = not confirmed by another sample; [ ] = dose if it differs, or a comment.
SMILES,HCMV inh,Lassa entry inh,SARS PLP yeast,MARV entry inh,HCV inhibitor,FMDV inh
Cc1ccc([N+](=O)[O-])cc1N,39.0,12.9%,-1.8%,-4.9%,4.4%,2.9%
COCCOc1nc2c(c(=O)n(C)c(=O)n2C)n1Cc1cccc(OC)c1,?,-17.3%,-3.8%,?,11.2µM*,?
Cc1ccc(Cn2c(=O)c3cccnc3n(Cc3ccc(C)cc3)c2=O)cc1,6.0,.,.,3.2%[46.1 µM],.,2.2%
CN(C)Cc1ccccc1Sc1ccccc1Br,30.4,15.3%,-11.3%,0.1%,-3.8%,-10.0%
O=C(NCCS(=O)(=O)NCc1ccccc1)c1ccc2c(c1)OCO2,-3.4,19.6%,-2.4%,1.1%[46.1 µM],6.4%,5.1%
C=CCSC(=S)NC1CCS(=O)(=O)C1 (stereo not drawn),?,-32.0%,0.8%,?,4.5%,12.6µM*
CC(C)CCNCC(O)CON=C1c2ccccc2-c2ccccc21 (stereo not drawn),-72.1*,.,-5.8%,.,8.91µM*,-10.0%
Cc1ccc2c(=O)cc(C(=O)Nc3c(C)n(C)n(-c4ccccc4)c3=O)oc2c1,-11.3,?,.,2.1%[46.1 µM],.,-17.0%
O=S(=O)(NCc1ccco1)c1cccc(S(=O)(=O)N2CCCCC2)c1,6.7,18.8%,-1.8%,?,3.4%,15.2%
CC(NC(=O)c1ccco1)c1nnc2n1CCN(Cc1ccc(N(C)C)cc1)CC2 (stereo not drawn),.,.,.,.,.,-3.8%
Cc1ccc(S(=O)(=O)N(CC(=O)Nc2ccc(Cl)c([N+](=O)[O-])c2)C2CCCCC2)cc1,-76.7*,?,0.3%,?,?,18.8%
Cc1ccc2c(c1)C=CC(C#N)N2C(=O)Oc1ccccc1 (stereo not drawn),-10.4,.,.,.,.,0.0%
COc1ccccc1Nc1c2c(nc3ccccc13)CCC2,-68.5*,?,-0.4%,?,?,-26.0%
Cc1ccc2sc(N(CCCN(C)C)C(=O)c3ccc(S(=O)(=O)N(C)Cc4ccccc4)cc3)nc2c1C,-22.9,?,-13.9%,?,3.55µM*,31.6µM*
Cn1c2c(c(=O)[nH]c1=O)C(c1ccc(O)cc1)C1=C(N2)c2ccccc2C1=O (stereo not drawn),-99.0*,?,0.6%,?,?,?
CCOC(=O)c1c(C)[nH]c(CCC(=O)NCc2cc(OC)c(OC)c(OC)c2)c1C,62.8,4.9%[46.1 µM],.,.,.,-14.7%
CCOc1nc2c(c(=O)n(C)c(=O)n2C)n1Cc1ccccc1Cl,-92.5*,-7.3%,4.9%,-30.8%,?,-15.2%
Cc1ccc2[nH]c3c(c2c1)CCc1cn[nH]c1-3,17.4,?,-29.5%,2.2%,14.1µM*,43.1%
COc1ccccc1OCC(=O)Nc1cc(Cl)ccc1N1CCCCC1,?,-8.0%,1.7%,?,10µM*,?
Cc1cc(C)c(NC(=O)CCS(=O)(=O)c2cc3c(cc2Cl)NC(=O)CO3)c(C)c1,9.0,-0.8%[46.1 µM],.,.,.,-26.4%
Cc1ccc(CCNC(=O)c2ccc(Cn3c(=O)c4cccn4c4cccnc43)cc2)cc1,-60.0*,-7.5%[46.1 µM],.,.,.,-3.8%
Cc1ccc2nc(-c3ccccc3)cn2c1,-65.8*,0.316µM*,-22.6%,0.447µM*,-8.9%,1.78µM*
Cc1ccc(Nc2sc(C(=O)c3ccc(F)cc3)c(N)c2S(=O)(=O)c2ccc(C)cc2)cc1,-7.9,1.12µM*,.,.,.,-8.1%
COc1ccc(OC)c(NC(=O)c2oc(=O)c3ccccc3c2-c2ccccc2)c1,14.9,-26.0%[46.1 µM],.,.,.,0.0%
O=C(Nc1ccccc1)OCCOc1ccccc1Br,31.0,.,0.4%,.,-16.7%,46.0%
SMILES,HCMV inh,Lassa entry inh,SARS PLP yeast,MARV entry inh,HCV inhibitor,FMDV inh
CNc1snc(C)c1C(=O)OC(C)C(=O)c1ccc(F)cc1 (stereo not drawn),-78.7*,.,-2.7%,.,11.2µM*,?
CCCOc1ccc(-c2nnc(-c3ccncc3)o2)cc1,23.5,-0.7%,0.2%,4.5%,11.2µM*,5.3%
CC1CC(Nc2ccccc2)c2ccccc2N1C(=O)c1ccncc1 (stereo not drawn),-9.4,-24.2%,-0.7%,10µM*,4.2%,-2.5%
C=CCn1c(SC(C)C(N)=O)nc2sc(CC)cc2c1=O (stereo not drawn),26.3,7.6%,-0.6%,0.1%[46.1 µM],-5.0%,-15.2%
Cc1ccc(S(=O)(=O)CCC(=O)Nc2nc(-c3ccccn3)cs2)cc1,?,.,3.7%,.,12.6µM*,?
c1ccc2c(Nc3ccc4c(c3)OCCO4)c3c(nc2c1)CCCC3,-72.9*,7.94µM*,9.6%,?,?,-19.1%
CCCc1c(NC(=O)Nc2ccc(F)cc2)cnn1-c1ccccc1,-67.2*,.,0.6%,.,-18.8%,4.6%
COc1cc(C(=O)OCC(=O)N2c3ccccc3NC(=O)C2(C)C)ccc1OCC(C)C,-11.9,?,2.5%,?,6.31µM*,?
CC(C)c1ccc(CC(=O)N2CCC2(C)C(=O)Nc2cccc(C#N)c2)cc1 (stereo not drawn),1.8,.,.,.,.,-29.4%
CC(=O)N1CCc2cc(NC(=O)C3(C)CCN3Cc3ccccc3OC(F)F)ccc21 (stereo not drawn),-61.0*,.,.,.,.,?
COc1cccc(CNC(=O)C2CCN(C(=O)N3CCOc4ccc(Cl)cc43)CC2)c1OC,-1.1,?,.,.,.,-22.2%
Cc1cc(Nc2cccc(Cl)c2)nc(-c2ccccc2O)n1,3.8,9.2%[46.1 µM],-1.9%,?,?,?
O=[N+]([O-])c1ccc(/C([O-])=C(/C(=S)NCc2ccco2)[n+]2ccccc2)cc1,-61.0*,-11.4%[46.1 µM],-1.1%,17.5%[46.1 µM],-9.0%,17.6%
Cc1ccc(C23CC4CC(CC(NC(=O)N5CCN(C)CC5)(C4)C2)C3)cc1,-5.9,?,1.4%,?,12.6µM*,-29.5%
CCOC(=O)c1[nH]c2ccccc2c1NC(=O)c1ccccc1F,-0.7,5.1%[46.1 µM],.,?,.,-14.1%
Cc1ccc(S(=O)(=O)n2ccc3c(OCCOCCNCc4ccc(F)cc4)cccc32)cc1,-101.3*,?,-0.6%,?,?,?
C=C(C)c1cccc(C(C)(C)NC(=O)Nc2ccc(C)cn2)c1,-38.7,-13.9%,-23.7%,-26.8%,8.91µM*,-21.2%
Cc1ccc(NC(=O)COc2ccc(-c3nn(C)c(=O)c4ccccc34)cc2)c(C)c1,-39.9,-2.2%[46.1 µM],.,-0.1%[46.1 µM],.,?
CC(C)Nc1ncnc2c1ncn2[C@H]1CN(Cc2ccc3c(c2)OCO3)C[C@@H](CO)O1,-24.6,.,.,.,.,-16.4%
CCC1Nc2ncnc(N3CCN(c4ccccc4)CC3)c2N(Cc2ccccc2)C1=O (stereo not drawn),11.7,.,-6.8%,.,?,?
Cc1c(Cl)cccc1N1CCn2c1nc1c2c(=O)n(CC(=O)O)c(=O)n1C,-15.5,?,.,-4.1%[46.1 µM],.,-26.7%
